Among all 2,000 compounds or so, about 45 (2%) were called active.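 The calls were made as follows: active = inhibition above the mean of all tested compounds plus 3 SD (cut at about 49% in these data); inactive = the rest.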 Many of the other results were omitted from the sample, so actives are more common in it than they were.
Molecular target: Perilipin-5 (Homo sapiens) + 1-acylglycerol-3-phosphate O-acyltransferase ABHD5 (Homo sapiens) (UniProt Q00G26+Q8WTS1)
Assay: blockers of ABHD5 binding to perilipin-5 – cell lysate, split luciferase complementation, luminescence, NIH validation set, pilot screen (AID 493035);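 also: 0% = DMSO only wells while the 100% control is not stated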
Conditions: split G. princeps luciferase complementation, lysates, 4 h; at 7.9 µM, active compounds read high

Sequence of Perilipin-5 (Homo sapiens) + 1-acylglycerol-3-phosphate O-acyltransferase ABHD5 (Homo sapiens) (Q00G26 whole entry, looked up): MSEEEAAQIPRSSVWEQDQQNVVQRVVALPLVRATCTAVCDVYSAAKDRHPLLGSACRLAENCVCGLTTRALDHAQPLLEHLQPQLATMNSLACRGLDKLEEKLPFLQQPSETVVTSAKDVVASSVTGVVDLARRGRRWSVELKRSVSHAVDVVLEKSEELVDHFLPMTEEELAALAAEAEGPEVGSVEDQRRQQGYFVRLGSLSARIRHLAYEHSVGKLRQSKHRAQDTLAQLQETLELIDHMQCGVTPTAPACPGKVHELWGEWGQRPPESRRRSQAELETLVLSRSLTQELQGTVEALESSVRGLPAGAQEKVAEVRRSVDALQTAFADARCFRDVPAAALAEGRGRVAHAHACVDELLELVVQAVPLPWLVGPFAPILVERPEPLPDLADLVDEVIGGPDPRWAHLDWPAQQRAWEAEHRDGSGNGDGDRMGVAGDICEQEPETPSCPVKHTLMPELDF
Sequence of Perilipin-5 (Homo sapiens) + 1-acylglycerol-3-phosphate O-acyltransferase ABHD5 (Homo sapiens) (Q8WTS1 whole entry, looked up): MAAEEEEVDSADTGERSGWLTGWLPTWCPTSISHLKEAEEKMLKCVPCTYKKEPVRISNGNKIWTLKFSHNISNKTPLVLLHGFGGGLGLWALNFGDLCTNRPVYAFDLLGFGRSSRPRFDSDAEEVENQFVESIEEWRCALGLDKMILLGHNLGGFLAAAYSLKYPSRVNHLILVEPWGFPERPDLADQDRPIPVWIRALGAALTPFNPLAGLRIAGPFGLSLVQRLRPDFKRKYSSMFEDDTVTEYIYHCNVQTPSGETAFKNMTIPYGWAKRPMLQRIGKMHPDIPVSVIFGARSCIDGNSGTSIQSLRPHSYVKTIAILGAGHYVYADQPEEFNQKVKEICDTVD

inhibition, inactive:
CCCCNC(=O)NS(=O)(=O)c1ccc(C)cc1 -4.64%
COc1ccc(C2=C(CN(C)C)C(c3ccccc3)c3ccccc3O2)cc1 (stereo unspecified) 1.13%
C/C(=N\NC(=O)c1ccccc1[N+](=O)[O-])c1ccc(Br)s1 -7.54%
CCCOc1ccc(-c2cc(C(=O)NCC3CCCO3)c3ccccc3n2)cc1 (stereo unspecified) -0.81%
c1cc(-c2ccncc2)ccn1 -3.86%
COCCCN1C(=O)/C(=C\c2cccs2)C(C(=O)OC)=C1C 0.91%
CCOc1cc2c(cc1OCC)C(c1ccccc1)N(c1ccc(C(=O)O)cc1)C(=O)C2 (stereo unspecified) 5.15%
O=C(O)Cc1ccc(O)c(F)c1 -5.48%
Cn1c(=O)c(C(=O)NCCO)c(O)c2ccccc21 -4.23%
CCOC(=O)C1=C(C)NC(C)=C(C(=O)OC)C1c1cccc([N+](=O)[O-])c1 (stereo unspecified) 3.99%
CC(=O)N/C(=C/c1ccc2c(c1)OCO2)C(=O)NCCO 2.23%
COc1ccc(C(=O)COc2ccc(F)cc2)c(O)c1 -6.5%
CC1(C)c2ccccc2N2CC(=O)N(CC(N)=O)C21C (stereo unspecified) 4.9%
O=C(O)CCCCCCNC(=O)c1cncc(O)c1 -6.1%
COc1ccc(/C=C/C(=O)Nc2ccccc2C(=O)O)cc1OC -12.4%
N#C/C(=C\c1ccc(O)c(O)c1)C(=O)NCCCc1ccccc1 28.2%
C/C(=N\NC(=O)C1(C)CC1(Br)Br)c1ccc([N+](=O)[O-])cc1 (stereo unspecified) -8.2%
O=C(O)c1cc(-c2ccccc2)nc2ccccc12 -2.12%
CC(C)OC(=O)CC1C(=O)NCCN1C(=S)NC(=O)c1cccs1 (stereo unspecified) -6.51%
COc1ccc(C(=O)Nc2ccccc2C(=O)NCCCn2ccnc2)cc1 -6.29%
COCCOC(=O)C1=C(N)OC2=C(C(=O)CCC2)C1c1cccnc1 (stereo unspecified) 0.01%
Cc1cc(=O)c2c(O)c(O)ccc2o1 -3.3%
CCOc1ccc(N2C(=O)CNC2=S)cc1 -13.8%
Cc1cccc(C(=O)c2cccc(C)c2)c1 -8.84%
COc1ccc2nc(C)cc(Nc3ccccc3O)c2c1 -5.57%
CC(C)C12CN3CC(C(C)C)(CN(C1)C3c1ccccc1O)C2=O (stereo unspecified) 0.76%
CC(C)[C@H](NC(=O)[C@@H]1CSCN1C(=O)OC(C)(C)C)C(=O)NCC1CCC(C(=O)O)CC1 (stereo partly specified) -18.6%
COc1ccc(C2CC(c3c(O)cc(C)oc3=O)=NCCS2)c(OC)c1 (stereo unspecified) 22.5%
COc1ccccc1C(CCN(Cc1ccccc1)C(C)=O)c1ccco1 (stereo unspecified) 7.01%
COc1ccc(N2CCN(C(=S)NCc3ccccc3)CC2)cc1 10.2%
CCn1cc(CN2N=C(C)CC2c2ccccc2)c(C)n1 (stereo unspecified) 2.34%
COc1cccc(/C=C/C(=O)c2c(O)cc(C)oc2=O)c1O 44.4%
O=C1CCCN1CCCn1cnc2c([nH]c3ccc(F)cc32)c1=O 1.78%
COc1c(C)cc(C(=O)C2CCCN(Cc3ccc(Oc4ncccn4)cc3)C2)cc1C (stereo unspecified) -0.46%
Cc1ccc2c(c1)C(O)(CC(=O)/C=C/C=C/c1ccccc1)C(=O)N2 (stereo unspecified) 24.3%
Cc1ccc(S(=O)(=O)N2CCC(C(=O)N[C@@H](C)C(=O)NC3CCS(=O)(=O)C3)CC2)cc1 (stereo partly specified) -6.13%
CCN(CC)C(=O)c1sc(NC(=O)c2c(OC)cccc2OC)c(C#N)c1C -4.18%
COc1ccc(C2=NOC(COc3ccc4c(C)cc(=O)oc4c3)C2)c(OC)c1 (stereo unspecified) 27.1%
CC12COC3(C(=O)Nc4ccc(F)cc4)CC1CCC32C (stereo unspecified) -5.49%
C=CCn1c(SCC(=O)NC2CCCCC2)nc2ccccc2c1=O -1.42%
N#C/C(C(N)=O)=c1/ccc2c(c1)N1C3=C(CCCC3)CC3CCCCC31N=2 (stereo unspecified) 25.4%
Cn1c(=O)[nH]c(=O)c2c1nc(NCc1ccco1)n2CCCc1ccccc1 -10%
CC(C)C[C@H](NC(=O)[C@@H]1Cc2ccccc2CN1C(=O)OC(C)(C)C)C(=O)NCC1CCC(C(=O)O)CC1 (stereo partly specified) -1.68%
S=C(NCc1ccccc1)NCc1cccc(CNC(=S)NCc2ccccc2)c1 10.2%
CC(=Nc1ccccc1)C1=C(O)CCCC1=O 0.34%
O=C(O)c1ccc(C(=O)C(=O)c2ccccc2)cc1 -3.75%
CCOc1ccc(CC2c3cc(OCC)c(OCC)cc3CCN2C(=O)CN2CCN(C)CC2)cc1OCC (stereo unspecified) -0.88%
COc1ccc(-c2nnc(-c3cc4c(ccc5ccccc54)oc3=O)o2)cc1 5.2%
CC(=O)OCC1OC(n2ccc(=O)[nH]c2=O)C(O)C1O (stereo unspecified) -2.69%
COc1ccc(NC(=O)C2CSC3c4ccccc4C(=O)N23)cc1 (stereo unspecified) 4.85%
O=C(NC(=S)Nc1ccc(N2CCN(C(=O)c3ccccc3)CC2)cc1)c1cccs1 11.4%
O=C(/C=C/c1ccccc1)NC(=O)c1ccccc1O 12.7%
O=C1CCCCCN1Cc1ccccc1 9.82%
C/C(=N/N1CCN(Cc2cccc3ccccc23)CC1)c1cccnc1 -8.01%
O=C(NCCO)c1ccc2[nH]c3ccccc3c2c1 -4.84%
Cc1ccccc1OCCSc1nc2ncnc(N)c2[nH]1 -10.3%

inhibition, active:
COC(=O)[C@@H](N)CS 78.9%
CC(C)N1C(=O)/C(=C\c2nc3ccccc3c(=O)[nH]2)c2ccccc21 64.9%
CCN1/C(=C/C=C/C=C/c2sc3ccccc3[n+]2CC)Sc2ccccc21 70.5%
COC(=O)c1cc(-c2ccc(C)o2)nc2ccccc12 72.8%
N#C/C(=C/c1ccccc1)C(=O)NCc1ccccc1 62.6%
O=C(/C=C/c1ccccc1)/C=C/c1ccccc1 92.3%
Cc1ccc(S(=O)(=O)N[C@@H](Cc2ccccc2)C(=O)CCl)cc1 84.4%
CC1(C)c2ccccc2N2CC(=O)NC21/C=C/c1ccco1 (stereo unspecified) 50.2%
O=C(c1ccco1)N(CCC(c1ccccc1)c1ccco1)Cc1ccco1 (stereo unspecified) 58.6%
CSCCC(NC(=O)OC(C)(C)C)C(=O)Oc1ccc2c(=O)c(-c3ccc4c(c3)OCCO4)coc2c1 (stereo unspecified) 69.1%

Reference: PubChem BioAssay AID493035 (The Scripps Research Institute Molecular Screening Center, 2011)
